From PubChem BioAssay AID594 (National Center for Advancing Translational Sciences (NCATS), 2007)
Out of some 59,000 compounds screened, about 30 (0.05%) were called active. Cut-off read from the data, not from the text of the source: active = max dye-equivalent concentration above about 11 nM; inconclusive = between about 1.1 nM and that limit; inactive = weaker than that. What follows is part of a selection rich in actives, with near analogues and random picks from the rest.

Experiment: qHTS Assay for Spectroscopic Profiling in Rhodamine Spectral Region
Conditions: Rhodamine-region fluorescence, 547/598 nm, Tris buffer
From the text: NIH Molecular Libraries Screening Centers Network [MLSCN] NIH Chemical Genomics Center [NCGC] […] Occasionally, the artifactual effect may originate from the compound#s own spectral or other biophysical properties which generally tend to track its assay concentration. Pre-screening/profiling the library with respect to the compounds# spectral properties should help one exclude false positives early on. While the most informative fluorescent profiling data set is obtained by performing a full excitation and emission scan of each well by using a monochromator-based plate reader, such an approach is practical only on a very limited scale as scanning each well requires long time. An alternative approach, applied here, is to perform plate reader scans using selected excitation and emission wavelength pairs to generate a multidimensional relational database that correlates compound concentration and the respective relative fluorescence intensity at a given wavelength set. A standard curve of rhodamine present on each plate as six-point concentration series, was used to compute a normalized fluorescence response, termed dye-equivalent concentration, for each compound at each concentration.
NCGC Assay Protocol Summary: Buffer: 100 mM Tris buffer, pH 8.0 Dye standard plate: The wells in columns 1 through 4 of a Kalypsys polypropylene 1536-well compound plate were filled with standard solutions of fluorophore corresponding to the spectral region of interest. Solutions of rhodamine were placed in the following wells: E1, F1: 3 mM, E2, F2: 300 uM, E3, F3: 30 uM, E4, F4: zero (DMSO), G1, H1: 3 uM, G2, H2: […], G3, H3: 300 nM, G4, H4: zero (DMSO). Assay Steps: Six uL of buffer were dispensed to 1536-well Greiner black plates. Compounds and dye standards (23 nL) were transferred via Kalypsys PinTool. The plates were incubated for 15 min at room temperature, and then read on ViewLux (Perkin-Elmer) High-throughput CCD imager using 547 nm and 598 nm excitation and emission filter set. Keywords: NIH Roadmap, MLSCN, MLI, MLSMR, qHTS, NCGC, Rhodamine , Fluorescent Profiling.

Max dye-equivalent concentration, inactive:
CCCn1c(SCC(=O)Nc2cccc(C(=O)OCC)c2)nnc1-c1ccoc1C
NC(=O)CSc1oc(-c2cccs2)nc1S(=O)(=O)c1ccccc1
FC(F)(F)c1ccccc1-c1cc(NCc2ccccc2)ncn1
CCn1c(NCCc2ccc(OC)c(OC)c2)nc2c1c(=O)n(C)c(=O)n2C
CCN(CC)c1ccc(C(=O)OCC(=O)c2ccco2)cc1
O=S(=O)(c1ccc(Sc2nnc3ccccn23)nc1)N1CCOCC1
Cc1ccc(SCc2cc(=O)[nH]c(N3CCCCC3)n2)cc1
CC1CC(c2ccccc2)n2nc(NC(=O)c3cccs3)nc2N1 (configuration not stated)
CC1(C)CC(O)C(CCC(O)c2ccccc2)C(C)(C)N1 (configuration not stated)
CCNc1nc(N)nc(Oc2ccc(OCC)nn2)n1
O=C(CSc1nnc(-c2ccccc2)o1)N1CCOCC1
Cn1c(=O)cc(OCCCC(=O)N2CCN(Cc3ccc4c(c3)OCO4)CC2)c2ccccc21
CCCCCOC(=O)NCCOC(=O)Nc1ccc(C(=O)OCC)cc1
CCNS(=O)(=O)c1ccc(NC(=O)Nc2cccc(C(F)(F)F)c2)cc1
O=c1c(-c2ccc(F)cc2)nc2cnc(N3CCOCC3)nc2n1-c1ccccc1
COc1ccc(CC(=O)n2nc(-c3cccnc3)nc2N)cc1
O=C(c1cc(C(F)(F)F)cc(C(F)(F)F)c1)N1CCC2(CCCN(c3ccccn3)C2)CC1
COc1ccc2[nH]c3cc4c(=O)c5cc(OC)ccc5[nH]c4cc3c(=O)c2c1
COC(=O)CN(c1cccc(C(C)=O)c1)S(C)(=O)=O
CNC(=O)c1cc2c(ccc3ccccc32)oc1=N
CC(=O)c1c(C)c[nH]c1C
O=C(Nc1cccnc1)c1noc2c1CCCCC2
COc1ccc(S(=O)(=O)N2CCCC2)c(C)c1C
CC(=O)OCc1cc2cc(C)ccc2[nH]c1=O
Cc1[nH]c(N)nc(=S)c1CCCNc1ccccc1
CC1=Nn2c(nnc2-c2ccccc2)SC1
CN1CCN(c2ncc3nc(-c4ccc(Cl)cc4)c(=O)n(-c4ccccc4)c3n2)CC1
O=C(c1cc(C(F)(F)F)cc(C(F)(F)F)c1)N1CCC[C@@]2(CCN(c3ccccn3)C2)C1
COCCOC(=O)C1=C(C)Nc2nc(C)nn2C1c1ccccc1 (configuration not stated)
CCOc1nc(-c2ccc(OC)cc2)ccc1-c1noc(-c2cc(OC)c(OC)c(OC)c2)n1
CN(C)c1ncc2nc(-c3ccc(F)cc3)c(=O)n(Cc3ccc(F)cc3)c2n1
CCOC(=O)CN1CC23C=CC(O2)C(C(=O)Nc2ccc(F)cc2)C3C1=O (configuration not stated)
Cc1oc(-c2cccc(Cl)c2)[n+]([O-])c1C
COc1ccc2oc(=O)c(C(=O)N3CCN(c4ccccc4F)CC3)cc2c1
COc1ccc(-c2cc3ccc(OCc4nn[nH]n4)cc3oc2=O)cc1
Cc1ccc(CN2C(=O)CCC2C(=O)NCCCN2CCCCC2C)cc1 (configuration not stated)
CCOc1ccc2c(c1)cc(CN(C(=O)CC)C1CCCCC1)c1nnnn12
CCC(=O)Nc1sc(C(=O)N2CCCCC2)c(C)c1C#N
O=C(COc1ccc(F)cc1)N(CC1=CCS(=O)(=O)C1)c1ccccc1
CCCCc1nccn1CCn1ccnc1CCCC
CCCCSc1nnc(-c2ccc(NC(=O)CC)cc2)n1C
O=C(CN(CC1CCCO1)C(=O)CNS(=O)(=O)c1ccccc1)NCc1ccccc1 (configuration not stated)
S=c1[nH]nc(SCc2ccccc2Cl)c2[nH]cnc12
COc1cc(Cl)c(C)cc1NC(=O)CSc1nnc(-c2cccnc2)n1Cc1ccco1
COc1ccc(CC(=O)Nc2nc3n(n2)C(c2ccccc2)CC(=O)N3)cc1OC (configuration not stated)
C/C(O)=C\c1nc(=O)c2c(C)cc(C)nc2n1-c1ccccc1
C=CCc1cccc2cc(C(=O)N3CCN(C(=O)OCC)CC3)c(=O)oc12
COc1ccc(C(CNC(=O)c2cccnc2SC)N2CCOCC2)cc1 (configuration not stated)
COc1cc(OC)c(C(=O)Nc2ccc(N(C)C)cc2)cc1OC
COCCn1c(=O)c(CCc2ccccc2)nc2cnc(N3CCNCC3)nc21
COCCn1c(=O)c(C)nc2cnc(N(C)C)nc21
Cc1ccsc1C(C(=O)NC1CCCCC1)N(C(=O)Cc1cccs1)C1CC1 (configuration not stated)
CCNc1ncc2ncc(=O)n(Cc3cccc(OC)c3)c2n1
COc1ccc(S(=O)(=O)N2CCCC(C(=O)Nc3ccc(NC(=O)c4ccccn4)cc3)C2)cc1 (configuration not stated)
Cc1ccc(Cn2nnc3c(=O)n(CC(=O)N4CCCCC4)cnc32)cc1
CCN(CC)c1ccc2cc(C(=O)O)c(=O)oc2c1
O=C(O)c1cscn1
CCOCCN(C=O)c1cccc(OC)c1
O=C(CN1CCN(S(=O)(=O)/C=C/c2ccccc2)CC1)NC(=O)NCc1ccco1
C/C(=C(\C#N)C(=O)NCCCN1CCOCC1)N(C)C
COc1ccc(Cl)cc1S(=O)(=O)N1CCN(CC(=O)C(C)(C)C)CC1
Cc1cccc(N=C2NC(=O)CS2)c1C
CCn1c(=O)cc(OCC(=O)NCCCN2CCN(c3cccc(Cl)c3)CC2)c2ccccc21
O=C(Nc1c(-c2ccccc2)nc2c(Br)cc(Br)cn12)c1ccco1
Cc1cccc(N2CCN(C(=O)C3CCN(S(=O)(=O)c4cnc[nH]4)CC3)CC2)c1C
Cc1cc(=O)cc(C)[nH]1
O=C(O)CCC(=O)Nc1ccc(N2CCOCC2)cc1
Cc1ccccc1NC(=O)c1cc(S(=O)(=O)N2CCOCC2)cs1
Cc1ccc(-n2nc3c(c2NC(=O)c2ccc4c(c2)OCO4)CSC3)c(C)c1
COCCNC(=O)CSc1nc2c(n1-c1ccccc1)CCCC2
COc1ccc(CNC(=O)c2c(C)cc(=O)oc2C)cc1OC
Cc1cc(=O)oc(C)c1C(=O)NC1CC(C)(C)NC(C)(C)C1
